Inconclusive results are not listed. Active and inactive are the calls of the source. Unless noted, calls come from the whole dose curve.
What was measured:
[1] = molecular target: Androgen receptor (Homo sapiens) (UniProt P10275); test: qHTS assay for small molecule antagonists of androgen receptor signaling (AID 588516; active = well fitted curve in the direction sought with a large enough effect in the signal ratio, with a control signal flat, not every such curve was filed as active; the % refers to the signal ratio; note: % is set by controls: 0 for no effect and ±100 for the full control effect); conditions: AR-UAS-bla HEK293, beta-lactamase ratio, antagonist mode, 16 h; series mostly up to 76.8 µM
Sequence of Androgen receptor (Homo sapiens) (P10275 whole entry, looked up): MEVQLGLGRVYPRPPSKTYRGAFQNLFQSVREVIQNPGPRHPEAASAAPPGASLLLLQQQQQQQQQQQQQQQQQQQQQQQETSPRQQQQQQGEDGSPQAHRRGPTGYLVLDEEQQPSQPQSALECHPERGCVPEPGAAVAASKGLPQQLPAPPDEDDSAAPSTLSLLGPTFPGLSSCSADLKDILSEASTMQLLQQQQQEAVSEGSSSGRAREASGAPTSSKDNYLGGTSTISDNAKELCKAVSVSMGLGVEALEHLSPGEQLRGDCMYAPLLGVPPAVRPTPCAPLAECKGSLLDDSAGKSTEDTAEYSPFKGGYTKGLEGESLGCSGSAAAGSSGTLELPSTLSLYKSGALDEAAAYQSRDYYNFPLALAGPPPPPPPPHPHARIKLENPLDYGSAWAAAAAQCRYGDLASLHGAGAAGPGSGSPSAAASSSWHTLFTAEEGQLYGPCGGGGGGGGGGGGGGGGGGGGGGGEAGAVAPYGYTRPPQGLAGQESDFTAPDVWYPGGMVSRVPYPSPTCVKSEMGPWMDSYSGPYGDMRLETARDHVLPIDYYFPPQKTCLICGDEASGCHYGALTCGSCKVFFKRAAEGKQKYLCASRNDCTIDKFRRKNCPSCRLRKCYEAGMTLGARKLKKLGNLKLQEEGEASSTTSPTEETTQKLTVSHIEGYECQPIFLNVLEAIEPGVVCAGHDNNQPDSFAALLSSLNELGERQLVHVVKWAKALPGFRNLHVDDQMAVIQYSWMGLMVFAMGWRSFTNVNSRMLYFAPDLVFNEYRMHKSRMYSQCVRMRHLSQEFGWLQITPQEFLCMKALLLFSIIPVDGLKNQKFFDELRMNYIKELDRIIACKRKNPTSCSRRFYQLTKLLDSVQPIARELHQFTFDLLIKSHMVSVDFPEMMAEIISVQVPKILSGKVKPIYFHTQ
Summary of the method: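 Antagonist mode: inhibition of R1881-stimulated (10 nM final) bla reporter in GeneBLAzer AR HEK 293 cells, 16 h at 37C, compounds titrated. IC50 and efficacy from Hill-equation fits of 405/460–530 nm FRET ratios.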

[2] = molecular target: Bile acid receptor (Homo sapiens) (UniProt Q96RI1); test: qHTS assay for small molecule antagonists of farnesoid X receptor signaling (AID 588526); conditions: HEK293T FXR-UAS-bla, beta-lactamase ratio, antagonist mode; series mostly up to 76.7 µM; note: % is set by controls: 0 for no effect and ±100 for the full control effect
Sequence of Bile acid receptor (Homo sapiens) (Q96RI1 whole entry, looked up): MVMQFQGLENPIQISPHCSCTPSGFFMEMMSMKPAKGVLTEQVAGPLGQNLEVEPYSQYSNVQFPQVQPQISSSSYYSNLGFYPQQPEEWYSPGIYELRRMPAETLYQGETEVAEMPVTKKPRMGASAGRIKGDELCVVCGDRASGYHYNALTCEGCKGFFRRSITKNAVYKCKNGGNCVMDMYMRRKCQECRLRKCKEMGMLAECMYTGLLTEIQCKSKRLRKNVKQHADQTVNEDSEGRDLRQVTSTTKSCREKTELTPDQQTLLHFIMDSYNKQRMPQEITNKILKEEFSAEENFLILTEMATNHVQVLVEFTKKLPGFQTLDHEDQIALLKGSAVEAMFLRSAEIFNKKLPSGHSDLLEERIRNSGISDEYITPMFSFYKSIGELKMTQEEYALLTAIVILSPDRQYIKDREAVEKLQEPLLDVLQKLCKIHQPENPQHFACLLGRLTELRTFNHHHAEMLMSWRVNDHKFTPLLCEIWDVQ
Summary of the method: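 Antagonist mode: titrated compounds tested against chenodeoxycholic acid stimulation (normalized to 50 uM CDCA and DMSO) in GeneBLAzer HEK293T cells for 16 h. Beta-lactamase read by CCF4 fluorescence; IC50 from Hill fits.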

[3] = qHTS assay for small molecule antagonists of peroxisome proliferator-activated receptor delta signaling (AID 588535; active = well fitted inhibition curve with a large enough effect in the signal ratio, with a control signal flat, not every such curve was filed as active; the % refers to the signal ratio;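 for max response: cells co-treated with a PPAR-delta agonist as stimulator during compound exposure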); conditions: HEK293T PPARd-UAS-bla, beta-lactamase FRET ratio, 18 h; 460 nm channel
Summary of the method: (§1)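 Antagonist-mode beta-lactamase reporter (GeneBLAzer PPAR-delta-UAS-bla) in HEK293T cells, 2% charcoal/dextran FBS, 4000 cells/well. Compound titrations, 18 h at 37 C; CCF4 ratio read, IC50 and efficacy from Hill fits.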

[4] = molecular target: Peroxisome proliferator-activated receptor delta (Homo sapiens) (UniProt Q03181); test: as above; conditions: HEK293T PPARd-UAS-bla, beta-lactamase FRET ratio, 18 h; series mostly up to 76.7 µM
Sequence of Peroxisome proliferator-activated receptor delta (Homo sapiens) (Q03181 whole entry, looked up): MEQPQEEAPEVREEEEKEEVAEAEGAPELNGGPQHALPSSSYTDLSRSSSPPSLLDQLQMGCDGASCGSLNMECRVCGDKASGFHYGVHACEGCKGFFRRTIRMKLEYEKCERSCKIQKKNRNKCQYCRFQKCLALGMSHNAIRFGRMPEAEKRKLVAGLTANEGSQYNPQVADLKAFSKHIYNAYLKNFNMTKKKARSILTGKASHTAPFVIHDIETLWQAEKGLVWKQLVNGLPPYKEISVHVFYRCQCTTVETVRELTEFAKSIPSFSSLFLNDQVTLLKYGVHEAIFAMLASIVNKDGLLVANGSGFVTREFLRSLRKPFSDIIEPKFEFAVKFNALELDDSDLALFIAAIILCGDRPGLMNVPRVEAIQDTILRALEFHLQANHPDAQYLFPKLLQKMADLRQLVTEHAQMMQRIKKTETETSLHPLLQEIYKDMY
Summary of the method: as §1

[5] = molecular target: Peroxisome proliferator-activated receptor gamma (Homo sapiens) (UniProt P37231); test: qHTS assay for small molecule agonists of peroxisome proliferator-activated receptor gamma signaling (AID 588536; active = well fitted curve in the direction sought with a large enough effect in the signal ratio, with a control signal flat, not every such curve was filed as active; the % refers to the signal ratio;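 note: 0% = DMSO basal wells and 100% = rosiglitazone at 2 µM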); conditions: HEK293 PPARg-UAS-bla, beta-lactamase ratio, 16 h, percent of rosiglitazone response, DMSO as zero; series mostly up to 76.7 µM
Sequence of Peroxisome proliferator-activated receptor gamma (Homo sapiens) (P37231 whole entry, looked up): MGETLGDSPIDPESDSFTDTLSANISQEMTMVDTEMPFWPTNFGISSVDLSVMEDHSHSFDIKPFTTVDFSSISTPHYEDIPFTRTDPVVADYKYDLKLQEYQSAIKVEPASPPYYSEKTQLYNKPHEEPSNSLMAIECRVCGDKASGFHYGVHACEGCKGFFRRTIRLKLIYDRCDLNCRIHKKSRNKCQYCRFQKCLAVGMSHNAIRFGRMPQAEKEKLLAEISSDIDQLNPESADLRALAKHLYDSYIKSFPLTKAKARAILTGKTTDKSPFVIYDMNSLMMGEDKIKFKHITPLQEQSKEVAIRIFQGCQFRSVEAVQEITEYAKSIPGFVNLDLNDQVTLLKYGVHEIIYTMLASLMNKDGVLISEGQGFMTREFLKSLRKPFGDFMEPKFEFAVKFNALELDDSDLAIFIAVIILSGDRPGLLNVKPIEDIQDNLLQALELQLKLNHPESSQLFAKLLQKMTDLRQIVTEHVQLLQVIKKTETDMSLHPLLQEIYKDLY
Summary of the method: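 Ratiometric blue/green fluorescence (405 nm excitation; 460 and 530 nm emission) from CCF4-loaded HEK293 reporter cells serves as signal. Exposure to test compounds lasts 16 h at 37 C in medium containing 1% charcoal/dextran-treated serum.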

[6] = molecular target: Vitamin D3 receptor (Homo sapiens) (UniProt P11473); test: qHTS assay for small molecule antagonists of vitamin D receptor signaling (AID 588541); conditions: HEK293T VDR-UAS-bla, beta-lactamase ratio, antagonist mode; series mostly up to 76.7 µM;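 note: receptor activated by calcitriol during compound treatment; % is set by controls: 0 for no effect and ±100 for the full control effect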
Sequence of Vitamin D3 receptor (Homo sapiens) (P11473 whole entry, looked up): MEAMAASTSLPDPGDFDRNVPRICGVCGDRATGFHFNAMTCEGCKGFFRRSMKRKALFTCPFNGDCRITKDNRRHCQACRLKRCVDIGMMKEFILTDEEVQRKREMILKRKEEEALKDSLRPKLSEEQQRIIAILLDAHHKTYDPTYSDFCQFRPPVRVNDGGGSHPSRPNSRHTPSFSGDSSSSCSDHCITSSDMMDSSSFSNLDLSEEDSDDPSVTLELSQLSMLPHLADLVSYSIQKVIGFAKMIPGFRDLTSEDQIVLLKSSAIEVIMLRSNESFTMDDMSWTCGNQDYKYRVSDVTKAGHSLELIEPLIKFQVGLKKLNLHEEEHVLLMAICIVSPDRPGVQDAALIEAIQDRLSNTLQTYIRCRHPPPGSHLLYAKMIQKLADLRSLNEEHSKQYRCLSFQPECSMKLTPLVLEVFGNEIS
Summary of the method: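 VDR-UAS-bla HEK293T cells in 2% charcoal-stripped FBS were stimulated with 1-alpha,25-dihydroxyvitamin D3 (3 nM final) plus compound for 16 h at 37 C. The beta-lactamase CCF4 readout was normalized to 50 nM agonist and DMSO, and Hill fits gave IC50.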

[7] = molecular target: Vitamin D3 receptor (Homo sapiens) (UniProt P11473); test: qHTS assay for small molecule agonists of vitamin D receptor signaling (AID 588543); conditions: HEK293T VDR-UAS-bla, beta-lactamase ratio, 16 h; series mostly up to 76.8 µM;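 note: 0% = DMSO basal and 100% = reference agonist control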
Summary of the method: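 Agonist-mode beta-lactamase reporter: HEK293T VDR-UAS-bla cells in charcoal-stripped 2% FBS, compound series 16 h 37 C, CCF4 2 h RT. EC50 from Hill fit, scaled against DMSO and 50 nM calcitriol control.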

[8] = qHTS assay for small molecule agonists of retinoid X receptor alpha signaling (AID 588544); conditions: HEK293T RXRa-UAS-bla, beta-lactamase reporter, 18 h; 530 nm emission;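 for activation: 0% = DMSO basal wells and 100% = reference agonist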
[9] = molecular target: Retinoic acid receptor RXR-alpha (Homo sapiens) (UniProt P19793); test: as above; conditions: HEK293T RXRa-UAS-bla, beta-lactamase reporter, 18 h; series mostly up to 76.7 µM
Sequence of Retinoic acid receptor RXR-alpha (Homo sapiens) (P19793 whole entry, looked up): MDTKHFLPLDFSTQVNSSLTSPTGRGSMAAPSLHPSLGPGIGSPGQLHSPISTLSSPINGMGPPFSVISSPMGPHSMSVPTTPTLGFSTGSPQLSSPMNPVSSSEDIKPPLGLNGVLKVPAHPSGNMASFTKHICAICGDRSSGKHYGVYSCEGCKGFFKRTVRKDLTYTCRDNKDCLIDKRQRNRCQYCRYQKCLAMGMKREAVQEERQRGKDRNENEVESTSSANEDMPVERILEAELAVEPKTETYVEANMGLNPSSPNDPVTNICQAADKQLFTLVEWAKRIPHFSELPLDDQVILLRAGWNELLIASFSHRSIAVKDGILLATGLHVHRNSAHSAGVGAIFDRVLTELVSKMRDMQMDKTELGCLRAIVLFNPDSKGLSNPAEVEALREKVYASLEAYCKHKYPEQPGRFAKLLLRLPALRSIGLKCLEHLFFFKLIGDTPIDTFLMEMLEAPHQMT

[10] = molecular target: Thyroid hormone receptor beta (Homo sapiens) (UniProt P10828); test: qHTS assay for small molecule agonists of thyroid hormone receptor beta signaling (AID 588545); conditions: TR-UAS-bla GripTite HEK 293, beta-lactamase ratio, agonist mode, 18 h, percent of T3 response, DMSO as zero; series mostly up to 76.7 µM;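 note: 0% = DMSO only and 100% = 10 nM T3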
Sequence of Thyroid hormone receptor beta (Homo sapiens) (P10828 whole entry, looked up): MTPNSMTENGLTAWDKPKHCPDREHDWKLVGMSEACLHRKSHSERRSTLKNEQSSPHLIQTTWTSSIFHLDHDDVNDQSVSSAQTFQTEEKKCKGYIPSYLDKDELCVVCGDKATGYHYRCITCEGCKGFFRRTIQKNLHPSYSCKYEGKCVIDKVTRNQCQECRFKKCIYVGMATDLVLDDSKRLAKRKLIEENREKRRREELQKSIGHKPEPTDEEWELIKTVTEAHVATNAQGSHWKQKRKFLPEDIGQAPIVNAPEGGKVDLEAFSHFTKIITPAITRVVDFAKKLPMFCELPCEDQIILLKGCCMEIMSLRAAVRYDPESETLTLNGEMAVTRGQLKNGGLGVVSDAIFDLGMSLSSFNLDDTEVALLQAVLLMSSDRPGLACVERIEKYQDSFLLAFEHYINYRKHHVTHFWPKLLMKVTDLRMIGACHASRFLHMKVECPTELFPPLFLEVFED
Summary of the method: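 Stimulation of a TR-driven beta-lactamase reporter was quantified in GripTite HEK 293 cells. Compound series ran for 18 hrs; curves were normalized to T3 and DMSO controls and fitted to yield EC50.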

[11] = qHTS assay for small molecule antagonists of retinoid X receptor alpha signaling (AID 588546; active = well fitted inhibition curve with a large enough effect in the signal ratio, with a control signal flat, not every such curve was filed as active; the % refers to the signal ratio;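 note: cells stimulated with 9-cis-retinoic acid as agonist; % is set by controls: 0 for no effect and ±100 for the full control effect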); conditions: HEK293T RXRa-UAS-bla, beta-lactamase ratio, antagonist mode; measured here: W530 green channel, cytotoxicity proxy
Summary of the method: (§2)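 Beta-lactamase reporter inhibition, read as CCF4 fluorescence ratio (ex 405, em 460/530 nm) after 2 h at RT. HEK293T UAS-bla cells, 2500/well, were stimulated with 9-cis-RA at 500 or 100 nM final alongside test compound for 18 h at 37 C.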

[12] = molecular target: Retinoic acid receptor RXR-alpha (Homo sapiens) (UniProt P19793); test: as above; conditions: HEK293T RXRa-UAS-bla, beta-lactamase ratio, antagonist mode
Summary of the method: as §2

[13] = molecular target: Thyroid hormone receptor beta (Homo sapiens) (UniProt P10828); test: qHTS assay for small molecule antagonists of thyroid hormone receptor beta signaling (AID 588547; active = well fitted inhibition curve with a large enough effect in the signal ratio, with a control signal flat, not every such curve was filed as active; the % refers to the signal ratio); conditions: TR-UAS-bla HEK293, beta-lactamase ratio, antagonist mode, 18 h
Summary of the method: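 TR-UAS-bla GripTite HEK293 cells in 2% charcoal/dextran FBS medium; compounds 0.59 nM to 92 uM with T3 at 0.4nM final, 18 h at 37 C. Beta-lactamase read by CCF4 fluorescence (460/530 nm); Hill fits gave IC50 and efficacy.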

[14] = qHTS assay for small molecule agonists of the antioxidant response element (ARE) signaling pathway (AID 651741; active = well fitted activation curve with a large enough effect in the signal ratio; the % refers to the signal ratio; note: % of control where 0% means no effect); conditions: HepG2 ARE-bla reporter, beta-lactamase FRET ratio, 16 h; series mostly up to 96 µM
Summary of the method: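 CellSensor ARE-bla HepG2 cells (2,000/well) carrying ARE-driven beta-lactamase, exposed 16 h at 37 C. LiveBLAzer B/G FRET substrate added for 2 h at room temperature; fluorescence intensity read.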

[15] = qHTS assay for small molecule activators of the nuclear factor-kappa B (NF-kB) signaling pathway (AID 651749; active = well fitted activation curve with a large enough effect in the signal ratio; the % refers to the signal ratio; note: % of control where 0% means no effect); conditions: NF-kB-bla ME-180 cells, beta-lactamase FRET ratio, 16 h; stronger effect = higher value
Summary of the method: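 NF-kB-bla ME-180 cells carrying a beta-lactamase reporter under an NF-kB response element, 2,000 cells/well, exposed to compound for 16 hr at 37C; FRET-based beta-lactamase fluorescence read-out of pathway activation.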

[16] = qHTS assay for environmental chemicals that activate the Aryl hydrocarbon Receptor (AhR) signaling pathway (AID 651777; active = well fitted curve in the direction sought with a large enough effect; an effect the other way counts as inactive or inconclusive; note: % of control where 0% means no effect; nearly all actives have a fitted effect of over 15% in size); conditions: 1A2-DRE human hepatoma cells, luciferase, 24 h; activation: stronger effect = higher value
Summary of the method: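 AhR activation is scored as a rise in luciferase from a stable DRE–CYP1A2 promoter construct in human hepatoma cells. Treatment lasts 24 hr at 37 C; detection uses One-Glo after 30 min at room temperature.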

[17] = molecular target: Peroxisome proliferator-activated receptor alpha (Homo sapiens) (UniProt Q07869); test: qHTS assay for small molecule agonists of the peroxisome proliferator-activated receptor alpha (PPARalpha) signaling pathway (AID 651778; active = well fitted curve in the direction sought with a large enough effect; an effect the other way counts as inactive or inconclusive; note: % of control where 0% means no effect); conditions: PathHunter PPARalpha complementation, chemiluminescence, 6 h; max response: stronger effect = higher value
Sequence of Peroxisome proliferator-activated receptor alpha (Homo sapiens) (Q07869 whole entry, looked up, the tested form may be a part): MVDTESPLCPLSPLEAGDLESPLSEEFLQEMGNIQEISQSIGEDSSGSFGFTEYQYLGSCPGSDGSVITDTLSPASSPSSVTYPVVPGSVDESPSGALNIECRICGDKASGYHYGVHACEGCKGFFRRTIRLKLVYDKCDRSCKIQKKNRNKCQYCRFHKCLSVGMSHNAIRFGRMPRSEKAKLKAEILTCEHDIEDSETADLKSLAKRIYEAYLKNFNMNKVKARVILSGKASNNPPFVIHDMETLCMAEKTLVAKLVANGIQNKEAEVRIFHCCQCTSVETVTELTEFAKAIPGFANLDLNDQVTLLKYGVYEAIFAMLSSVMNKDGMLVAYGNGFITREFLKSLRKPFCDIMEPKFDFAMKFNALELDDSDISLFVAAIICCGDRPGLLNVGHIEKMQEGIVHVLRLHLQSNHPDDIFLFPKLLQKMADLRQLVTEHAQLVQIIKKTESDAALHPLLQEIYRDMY
Summary of the method: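 Enzyme-fragment complementation assay in which ligand-bound PPARalpha translocates and forms an active enzyme that generates chemiluminescence. Cells were plated overnight, exposed to compound for 6 hr at 37 C, and then given detection reagent for 60 min at room temperature.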

[18] = qHTS assay for small molecule agonists of the antioxidant response element (ARE) signaling pathway measured by Nrf2-dependant transcriptional activity (AID 720636; active = well fitted curve in the direction sought with a large enough effect in the repeat runs; an effect the other way counts as inactive or inconclusive;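 note: HepG2 cells with an ARE-driven luciferase reporter; % of control where 0% means no effect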); conditions: ARE-luc HepG2, Nrf2 luciferase reporter, 16 h; series mostly up to 92.4 µM
Summary of the method: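 First, ARE-luc HepG2 cells attached for 6 hr at 37 C in 1% dialyzed FBS medium. Next, compound or DMSO was added and incubated 16 hr. Finally, ONE-Glo reagent was added and luminescence measured after 30 min.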

[19] = qHTS assay for small molecule agonists of the antioxidant response element (ARE) signaling pathway measured by Nrf2-dependant transcriptional activity - cell viability counter screen (AID 720653; active = well fitted curve in the direction sought with a large enough effect in the repeat runs; an effect the other way counts as inactive or inconclusive; note: % is set by controls: 0 for no effect and ±100 for the full control effect); conditions: ARE-bla HepG2 viability, CellTiter-Glo ATP luminescence, 16 h; max response: stronger effect = lower value
Summary of the method: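 ARE-bla HepG2 cells treated with compounds for 16 h at 37C; this counter screen measures viability as intracellular ATP by CellTiter-Glo luminescence after 30 min at room temperature.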

[20] = molecular target: Nuclear receptor subfamily 1 group I member 2 (Rattus norvegicus) (UniProt Q9R1A7); test: qHTS assay for small molecule activators of the rat pregnane X receptor (rPXR) signaling pathway (AID 651751; call rule not given here; note: 0% is about no effect); conditions: rPXR reporter cells, luciferase (One-Glo), 24 h
Sequence of Nuclear receptor subfamily 1 group I member 2 (Rattus norvegicus) (Q9R1A7 whole entry, looked up): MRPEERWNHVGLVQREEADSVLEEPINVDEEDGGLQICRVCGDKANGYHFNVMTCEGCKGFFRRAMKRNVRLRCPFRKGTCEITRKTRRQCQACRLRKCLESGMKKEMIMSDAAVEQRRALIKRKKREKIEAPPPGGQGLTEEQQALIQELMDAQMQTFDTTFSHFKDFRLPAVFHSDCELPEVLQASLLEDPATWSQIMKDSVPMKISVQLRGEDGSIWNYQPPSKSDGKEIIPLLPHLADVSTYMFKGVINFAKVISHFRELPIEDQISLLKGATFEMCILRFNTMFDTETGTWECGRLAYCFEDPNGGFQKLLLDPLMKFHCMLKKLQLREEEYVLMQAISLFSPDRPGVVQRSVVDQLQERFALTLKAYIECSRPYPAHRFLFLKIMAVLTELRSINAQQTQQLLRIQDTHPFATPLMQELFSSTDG

CC1CCC(C(C)C)C(O)C1 (stereo not given)
inactive: outcome [1] | Potency [2] | outcome [4] | outcome [5] | Potency [6] | outcome [7] | outcome [9] | outcome [10] | max response [12] 5.79% | activity change % (negative = inhibition) [13] -1.02% | Potency [14] | activation [15] -2.43% | activation [16] -1.72% | max response [17] -0.619% | Potency [18] | max response [19] 1.08% | max response [20] -4.79%
8.18%: max response [3]
-12.2%: max response [11]
-16.3%: max response [8]

Source: PubChem BioAssay (NCATS)
